13 compounds from PubChem BioAssay (NCI) can be followed below.

Compounds without any hit were thinned out: in the full panel of roughly 83,000, 20% have a hit.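 Activity criterion: percent growth below 10, measured after cells in 96-well plates were exposed to a single compound concentration for 48 hours.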 Unmarked numbers belong to inactive results. Activity calls are given as the source filed them.

Among the test systems are DU-145 prostate; MALME-3M melanoma; MDA-MB-231 breast; RXF 393 renal; SF-268 CNS; SF-295 CNS; SF-539 CNS; UACC-257 melanoma; M14 melanoma; K-562 leukemia.
Holding throughout (test): NCI-60 one-dose screen, 48 h (100 = growth as untreated, 0 = no growth, -100 = all killed)
What all share (conditions): 10 µM unless noted

With `FCOC(C(F)(F)F)C(F)(F)F`, the growth in the experiment on DU-145 prostate was 113%; in the experiment on MALME-3M melanoma it was 92.2%; in the experiment with MDA-MB-231 breast, 120%; in the experiment with RXF 393 renal, 115%; in the experiment with SF-268 CNS it was 115%; with SF-295 CNS, 106%. Moreover, the growth in the experiment with SF-539 CNS was 98.8%; in the experiment with UACC-257 melanoma, 90.4%; in the experiment with M14 melanoma, 99.9%.
On to `COc1ccc(Nc2[nH]n(C3=Nc4ccccc4Sc4ccccc43)c(=O)c2C#N)cc1`, for which the growth with DU-145 prostate was 67%; with K-562 leukemia it was 51.9%; with MDA-MB-231 breast, 51.2%; in the experiment with RXF 393 renal, 59.3%; in the experiment on SF-268 CNS it was 67.2%; in the experiment with SF-539 CNS, 45.6%. Besides, the values for the growth in the experiment with UACC-257 melanoma and with M14 melanoma were 36.3% and 55.9%, respectively.
Consider `OB(O)c1ccccc1`, for which the growth with DU-145 prostate is 111%; with MALME-3M melanoma, 102%; in the experiment with MDA-MB-231 breast, 114%; with RXF 393 renal, 123%; in the experiment with SF-268 CNS it was 106%; with SF-295 CNS it was 97.7%. Moreover, the growth is 106% in the experiment on SF-539 CNS, 99.4% in the experiment on UACC-257 melanoma and 108% in the experiment with M14 melanoma.
For the compound `CSC1=CC(=O)c2ccccc2C1=O`, the growth in the experiment on DU-145 prostate is 95.5%; with MALME-3M melanoma, -0.209% (active); in the experiment on MDA-MB-231 breast, -14.5% (active); with RXF 393 renal, 98.3%; with SF-268 CNS, 69%; in the experiment with SF-295 CNS, 93.7%. Moreover, the growth in the experiment on SF-539 CNS was 97.1%; with UACC-257 melanoma, 42%; in the experiment with M14 melanoma, 94.7%.
For `N#C[S-].[Au+].c1ccc(CN2[CH-]N(Cc3ccccc3)C(c3ccccc3)=C2c2ccccc2)cc1`, in the experiment on SF-295 CNS, the growth is -14.8% (active).
As to `COc1cc(-c2nc(Nc3nc4ccccc4[nH]3)nc(N)c2C#N)cc(OC)c1OC`, the growth was 61.8% with DU-145 prostate; 65% in the experiment on MALME-3M melanoma; 53% in the experiment with MDA-MB-231 breast; -1.43% (active) in the experiment with RXF 393 renal; 71.2% with SF-268 CNS; 18.1% with SF-295 CNS. Moreover, the growth in the experiment on SF-539 CNS was 58.9%; in the experiment on UACC-257 melanoma it was 69.5%; with M14 melanoma, 53%.
Regarding `N#Cc1c(O)c2c(c(O)c1C#N)C(=O)c1ccccc1C2=O`, the growth with MALME-3M melanoma was -16.5% (active); with MDA-MB-231 breast, 2.69% (active); in the experiment with RXF 393 renal, 92.3%; in the experiment on SF-268 CNS it was 32.6%; in the experiment on SF-295 CNS, 59.6%; with SF-539 CNS it was 46.9%. The growth was 28.4% in the experiment with UACC-257 melanoma and 2.51% (active) with M14 melanoma.
With `c1ccc2c(c1)oc1cc3c(cc12)nnc1cccn13`, the growth in the experiment on MALME-3M melanoma is 93.8%; in the experiment on MDA-MB-231 breast, 101%; in the experiment on RXF 393 renal it was 127%; with SF-268 CNS it was 105%; in the experiment with SF-295 CNS, 101%; in the experiment with SF-539 CNS, 95.1%. Further, the growth is 95.7% in the experiment with UACC-257 melanoma and 98.7% in the experiment with M14 melanoma.
As for `CN1CCn2c(c(Sc3ccc(C(=O)NO)cc3)c3ccccc32)C1=O`, the growth with DU-145 prostate was 36.3%; in the experiment on MALME-3M melanoma, 63.6%; in the experiment with MDA-MB-231 breast it was -15.2% (active); with RXF 393 renal, -14.4% (active); with SF-268 CNS it was -34.9% (active); with SF-295 CNS, -1.68% (active). Besides, the growth in the experiment with SF-539 CNS was -90.8% (active); in the experiment with UACC-257 melanoma, -9.93% (active); in the experiment on M14 melanoma, -37.7% (active).
For `Cc1ccc(N(CSc2ccc(Cl)cc2)CSc2ccc(Cl)cc2)cc1`, the growth in the experiment with DU-145 prostate is 44.8%; in the experiment with MALME-3M melanoma, 69.1%; in the experiment with MDA-MB-231 breast, 18.4%; in the experiment with RXF 393 renal, 91.4%; in the experiment on SF-268 CNS, 25%; in the experiment with SF-295 CNS it was 11.3%. For the same compound, the values for the growth in the experiment on SF-539 CNS, in the experiment on UACC-257 melanoma and in the experiment on M14 melanoma were 16.1%, 88.9% and 57.8%, respectively.
For the compound `Cc1cc(C)c(S(=O)O)c(C)c1`, the growth with DU-145 prostate is 120%; in the experiment on MALME-3M melanoma it was 122%; with MDA-MB-231 breast it was 102%; with RXF 393 renal it was 101%; in the experiment with SF-268 CNS, 114%; with SF-295 CNS, 93.4%. The figures for the growth in the experiment on SF-539 CNS, with UACC-257 melanoma and with M14 melanoma were 104%, 121% and 116%, respectively.
For the compound `OC[C@@H](O)[C@@H](O)CO`, the growth with DU-145 prostate was 111%; in the experiment on MALME-3M melanoma, 97.3%; in the experiment on MDA-MB-231 breast, 94.7%; in the experiment with RXF 393 renal, 110%; in the experiment on SF-268 CNS, 108%; in the experiment on SF-295 CNS it was 94.7%. Moreover, the growth was 102% with SF-539 CNS, 105% with UACC-257 melanoma and 106% in the experiment with M14 melanoma.
For `CSc1nnc(-c2sc3nnc(-c4ccccc4)c(-c4ccccc4)c3c2O)o1`, the growth with DU-145 prostate is 84.7%; in the experiment on MDA-MB-231 breast it was 90.4%; with RXF 393 renal, 82.6%; with SF-268 CNS, 80.6%; in the experiment on SF-295 CNS it was 40.8%; with SF-539 CNS, 84.6%. The growth in the experiment on UACC-257 melanoma is 91.6%; in the experiment with M14 melanoma, 73%.
